Compound activity (PubChem)
Hits are enriched below; roughly 6.4% of the tested compounds scored in any of these assays.
RORgamma inh = inhibitors of mouse ROR gamma transcriptional activity; P51450; Drosophila S2 Gal4-RORgamma UAS-luciferase reporter, 20 h; Potency, µM (top dose mostly 53.6 µM), for inactives: at the top dose activity change, negative = inhibition, actives largely listed as inhibitors; 5.4% of 310,000 active; AID 2551; further: nearly all actives have a fitted effect of over 60% in size
Target sequence (P51450 whole entry, looked up, the tested form may be a part): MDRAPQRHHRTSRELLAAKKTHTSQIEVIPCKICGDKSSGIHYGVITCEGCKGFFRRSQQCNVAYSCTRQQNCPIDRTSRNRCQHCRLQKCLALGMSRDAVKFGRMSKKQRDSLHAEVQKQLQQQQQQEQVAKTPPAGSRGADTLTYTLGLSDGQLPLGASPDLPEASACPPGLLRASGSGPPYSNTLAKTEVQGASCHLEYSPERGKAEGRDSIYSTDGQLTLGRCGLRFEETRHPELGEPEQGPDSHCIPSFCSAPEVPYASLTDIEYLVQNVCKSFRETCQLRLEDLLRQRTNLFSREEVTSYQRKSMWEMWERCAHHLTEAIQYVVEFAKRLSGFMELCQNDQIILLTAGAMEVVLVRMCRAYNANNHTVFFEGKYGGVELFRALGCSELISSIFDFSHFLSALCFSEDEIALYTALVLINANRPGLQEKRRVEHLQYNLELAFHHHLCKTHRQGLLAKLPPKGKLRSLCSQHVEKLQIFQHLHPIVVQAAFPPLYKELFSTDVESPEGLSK
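Drosophila Schneider cells stably carrying a metallothionein-driven Gal4 DBD–ROR gamma fusion and a UAS-Photinus luciferase reporter were exposed to compound for 1 hr, then induced with copper sulfate (700 uM final) for 20 hr at ambient temperature before luminescence reading.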
VP16 counter = counter-screen for ROR gamma inhibitors: Gal4-VP16 reporter | Drosophila S2 Gal4-VP16 UAS-luciferase, luminescence, 20 h | Potency, µM (highest dose often 53.6 µM), for inactives: at the top dose activity, negative = inhibition, hits mostly inhibitors | 3.5% of 310,000 active | AID 2546;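 further: Gal4-VP16 expression switched on by copper sulfate through the metallothionein promoter; nearly all actives have a fitted effect of over 50% in size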
Luc counter = counter-screen: inhibitors of Kinase-Glo firefly luciferase | Q27757 | Kinase-Glo luciferase, ATP luminescence, 8 min | Potency, µM (doses to about 38.3 µM), inactives show at the highest dose activity change, negative = inhibition, usual class: inhibitors | 0.28% of 200,000 active; further: nearly all actives have a fitted effect of over 60% in size
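Compound is pinned into ATP-containing buffer (10 uM ATP, imidazole pH 7.2, 7 mM MgCl2). Kinase-Glo luciferase reagent is then added. Light output is recorded following an 8-min room-temperature incubation.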
Starred values were filed as active, the others as inactive; ? = inconclusive; nt = no result given; [ ] = remark or other dose. The call rests on the fitted dose curve; in most records, active means well fitted curve in the direction sought with a large enough effect; inconclusive means small, poorly fitted or top-dose-only effect, or another doubt; inactive means no such curve, though single readings can be large; an effect the other way counts as inactive or inconclusive. On the % scale 0 is the no-effect control and ±100 the full control effect; potency means the concentration at half of the fitted maximal effect.

SMILES	RORgamma inh	VP16 counter	Luc counter
CC1CCCC(C)N1c1nnc(NC(=O)Cn2c(=O)oc3ccccc32)s1 (centres undefined)	?	14.1µM*	-1.3%
CCn1c(=O)oc2cc(NC(=O)CCl)ccc21	11.2µM*	?	4.3%
COc1cc2c(cc1OC)[C@@H]1C(=O)c3ccc(OC)c(CC=C(C)C)c3OC1CO2 (some centres undefined)	7.94µM*	1.41µM*	-0.4%
O=C(O)/C=C\c1ccc[c]([Sb])c1	nt	nt	-5.1%[7.66 µM]
O=c1[nH]c(=S)n(C2CC2)c(O)c1/C=N/Nc1ccccc1	12.7%	1.1%	1.0%
O=C(N/N=C/c1c(O)n(CCc2ccccc2)c(=O)[nH]c1=O)c1ccccc1	14.1µM*	-9.1%	nt
NC1(P(=O)(O)O)CCCCC1	nt	nt	-0.9%[7.66 µM]
CCCCC(=O)N/N=C/c1c(O)n(C2CC2)c(=S)[nH]c1=O	-30.2%	16.8%	-3.1%
O=C1NC(=S)NC(=O)C1=Cc1cccc2cc3ccccc3cc12	-31.2%	6.2%	-6.3%[7.66 µM]
c1ccc(C2CO2)cc1 (centres undefined)	0.4%	7.2%	nt
O=C(N/N=C/c1c(O)n(Cc2ccco2)c(=O)[nH]c1=O)c1ccccc1O	12.6µM*	6.8%	nt
Nc1nnnn1CCO	nt	nt	-4.4%[7.66 µM]
CCCCC/C=C\C/C=C\C/C=C\CCCCC(=O)NCCc1ccc(O)c(O)c1	-4.9%	-12.6%	-2.4%
O=C1CCN(C(=O)CCCn2c(=O)oc3ccccc32)CC1	7.7%	-5.4%	1.0%
COc1ccc(CN2CCCC(C(=O)c3ccc(Cl)cc3)C2)c(OC)c1 (centres undefined)	-29.1%	-12.2%	nt
O=C(c1ccc(Cl)cc1)C1CCCN(Cc2ccc3ncccc3c2)C1 (centres undefined)	?	7.08µM*	-2.6%
Clc1ccc2ccccc2c1	0.3%	2.5%	nt
N#Cc1ccc(CN2CC3(CCNCC3)C2)cc1	-2.4%	9.8%	-4.2%
COC(=O)[C@H]1C(=O)[C@H](C(=O)OC)[C@@H]2CC[C@H]1N2C	nt	nt	-4.4%[7.66 µM]
N[C@@H](CP(=O)(O)O)C(=O)O	nt	nt	-0.7%[7.66 µM]
C=C(C)C1Cc2c(ccc3c(=O)c4c(oc23)COc2cc(OC)c(OC)cc2-4)O1 (centres undefined)	6.2%	-2.2%	2.6%
CO/C1=C\C(C)=C\[C@@H](C)[C@@H](O)[C@@H](C)C/C(C)=C/C=C/[C@H](OC)[C@@H]([C@@H](C)[C@@H](O)[C@H](C)[C@@]2(O)C[C@@H](O)[C@H](C)C(C(C)C)O2)OC1=O (some centres undefined)	6.31µM*	7.08µM*	nt
CCC12C=CCN3CCC4(c5ccc(OC)cc5N(C)C4[C@@](O)(C(=O)OC)C1OC(C)=O)C32 (some centres undefined)	-4.9%	-0.3%	-0.5%
N#CSCC(=O)N1c2ccccc2CCc2ccccc21	11.2µM*	?	1.7%
O=C(N/N=C/c1c(O)n(C2CCCCC2)c(=S)[nH]c1=O)c1ccccc1	5.62µM*	?	nt
SMILES	RORgamma inh	VP16 counter	Luc counter
CC/C(=C\C=C\[C@@H]1C=C[C@@H]2CCC[C@H]2[C@@H]1C(=O)c1ccc[nH]1)[C@@H]1O[C@@H]([C@@H](C)C(=O)O)CC[C@@H]1C	?	10µM*	0.6%
C=CCn1c(O)c(/C=C2/C=c3ccccc3=N2)c(=O)[nH]c1=S	35.0%[1.91 µM]	?	nt
CC(C)c1ccc(-n2c(O)c(/C=N/NC(=O)c3ccncc3)c(=O)[nH]c2=O)cc1	21.7%	-0.8%	-1.7%
O=[N+]([O-])c1ccc(NCc2ccc(Cl)cc2)c2ccncc12	-21.3%	11.2µM*	nt
O=c1[nH]c(=O)n(CCC2=CCCCC2)c(O)c1/C=N/Nc1ccccc1	?	20µM*	-0.9%
O=C(N/N=C/c1c(O)n(C2CCCCC2)c(=S)[nH]c1=O)c1ccccc1O	3.98µM*	3.16µM*	nt
C[C@H]1C[C@H](C)C(=O)[C@@H]([C@H](O)CC2CC(=O)NC(=O)C2)C1	?	?	4.2%
CCCC[N+](=O)[O-]	-17.8%	-12.1%	nt
CN(C)CCCc1cccnc1	nt	nt	-4.4%[7.66 µM]
COc1ccc(CN2CCCC(C(=O)c3cccc(Cl)c3)C2)cc1 (centres undefined)	-9.4%	5.6%	nt
O=c1[nH]c(=O)n(CCC2=CCCCC2)c(O)c1/C=N/Nc1cccc2ccccc12	-38.1%	?	nt
CC(C)c1ccc(-n2c(O)c(/C=N/NC(=O)c3ccccc3O)c(=O)[nH]c2=S)cc1	0.316µM*	4.47µM*	nt
COC1C(O)C(C)O[C@H](OC2CC[C@@]3(C=O)C4CC[C@]5(C)C(C6=CC(=O)OC6)CC[C@@]5(O)C4CC[C@@H]3C2)C1O (some centres undefined)	12.5%	-2.0%	-5.2%
O=C(c1ccc(Cl)cc1)C1CCCN(Cc2ccc3c(c2)OCCO3)C1 (centres undefined)	-0.9%	3.1%	-5.1%
C=CCn1c(-c2ccc([N+](=O)[O-])cc2)n[nH]c1=S	11.2µM*	?	0.6%
COc1cc2c(cc1OC)[C@@H]1C(=O)c3ccc4c(c3OC1CO2)CC(C(C)C)O4 (some centres undefined)	0.1µM*	8.91µM*	0.6%
C=C(C)[C@H]1[C@H]2OC(=O)[C@@H]1[C@]1(O)C[C@H]3O[C@]34C(=O)O[C@H]2[C@@]14C	1.5%[16.9 µM]	1.2%[17 µM]	1.2%[17.1 µM]
O=C1NC(=S)NC(=O)C1=Cc1ccc(Br)s1	20µM*	6.31µM*	nt
COc1ccc(OC)c(-n2c(O)c(C=NCc3ccc4c(c3)OCO4)c(=O)[nH]c2=O)c1	11.7%[10 µM]	-3.9%	4.3%
N[C@@H](Cc1c[nH]c2cc([N+](=O)[O-])ccc12)C(=O)O	nt	nt	-6.5%[7.66 µM]
O=[N+]([O-])c1ccc(NCc2ccccc2)c2nonc12	-2.9%	-4.7%	-2.8%
Nc1ccccc1C(=O)OCC(=O)N1CCc2ccccc21	42.8%	?	-9.2%
CCCCC(=O)N/N=C/c1c(O)n(Cc2ccco2)c(=O)[nH]c1=O	?	-27.9%	-3.8%
COC(=O)C1(C)C=C2C(=C(C)C(=O)C2C)CN1 (centres undefined)	-8.7%	-7.1%	-1.4%
CCC(=NCCO)c1c(O)n(C2CCCCC2)c(=O)[nH]c1=O	9.1%	-1.1%	0.1%
SMILES	RORgamma inh	VP16 counter	Luc counter
O[C@@H]1[C@@H]2O[P@@](O)(=S)OC[C@H]2O[C@H]1n1cnc2cc(Cl)c(Cl)cc21	-2.6%	-7.7%	nt
CCCCn1c(O)c(/C=N/NC(=O)c2ccncc2)c(=O)[nH]c1=O	-16.3%	-7.2%	nt
Nc1ccccc1O.O.O=C(O)[C@H]1[O][Sb][O][C@H]1C(=O)O	nt	nt	-3.9%[7.66 µM]
CN(C)P(=NC(=S)c1cccn1C)(N(C)C)N(C)C	7.94µM*	15.8µM*	0.9%
O[C@H](CN1CC1)[C@@H](O)CN1CC1	nt	nt	-4.6%[7.66 µM]
CC(C)(C)c1ccc(O)c(C[N+](C)(C)C)c1	nt	nt	-5.1%[7.66 µM]
CN(C)P(=O)(NC(=O)c1cccn1C)N(C)C	7.7%	11.7%	0.9%
Oc1cccc2nc3ccccc3nc12	?	5.01µM*	nt
CCCCC/C=C\C/C=C\C/C=C\C/C=C\CCCC(=O)N[C@H](C)CO	-2.7%	-9.6%	-1.0%[39.9 µM]
O=C(c1ccc(Cl)cc1)C1CCCN(Cc2cccc3cnccc23)C1 (centres undefined)	?	35.5µM*	nt
c1ccc(C[N+]23CN4CN(CN(C4)C2)C3)cc1	nt	nt	-0.3%[7.66 µM]
